A short description of assay [1]: qHTS assay to identify small molecule agonists of the estrogen related receptor (ERR) signaling pathway from Tox21 library (AID 1224849; calls by dose curve; further: nearly all actives have a fitted effect of over 15% in size). The conditions noted are these: ERR reporter cell line, ONE-Glo luciferase, 18 h; at 92.4 µM (top of the series). The procedure, abridged:
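ERR reporter cell line (NTP) seeded, rested 6 h at 37 C/5% CO2, then pinned with Tox21 compounds in DMSO. After 18 h at 37 C, ONE-Glo luciferase luminescence was read following 30 min at room temperature.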

The nature of assay [2]: qHTS RealTime-Glo MT Cell Viability Assay in HepG2 cells - 24 hour (AID 1224867). Further: nearly all actives have a fitted effect of over 50% in size. Particulars: RealTime-Glo luminescence; series mostly up to 76.8 µM. A digest of the protocol:
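HepG2 suspension premixed with RealTime-Glo reagents is plated at 600 cells per well and left 5 h at 37 C/5% CO2. Compounds in DMSO then go in, and bioluminescence reflecting viable cell number is recorded over 40 h.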

Assay [3] in a line: qHTS RealTime-Glo MT Cell Viability Assay in HEK293 cells - 32 hour (AID 1224868). Further: top concentration of the series differs between compounds; nearly all actives have a fitted effect of over 50% in size. Particulars: RealTime-Glo luminescence; series mostly up to 76.8 µM. The procedure, abridged: (§1)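 Reads taken at 0, 8, 16, 24, 32 and 40 h from the same wells. HEK293 cells (600/well) carried RealTime-Glo reagents from seeding, with compound added after a 5 h settle at 37 C.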
Assay [4] can be described thus: A CellTox Green Cytotoxicity Assay to monitor cytotoxicity in HEK293 cells - 0 hour (AID 1224869). Further: nearly all actives have a fitted effect of over 50% in size. The conditions noted are these: CellTox Green fluorescence; series mostly up to 76.8 µM. The procedure, abridged:
(§2)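 HEK293 cells premixed with CellTox Green dye were seeded at 600 cells/well and left 5 h at 37 C/5% CO2 before pin transfer of 23 nL compound in DMSO. Fluorescence from dye bound to dead-cell DNA was read during 40 h treatment.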

Assay [5] is described as follows: qHTS RealTime-Glo MT Cell Viability Assay in HepG2 cells - 40 hour (AID 1224870). Further: nearly all actives have a fitted effect of over 50% in size. The conditions noted are these: RealTime-Glo luminescence; series mostly up to 76.8 µM. The procedure, abridged:
(§3)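 Real-time viability: cells seeded at 600 per well together with NanoLuc and cell-permeant prosubstrate, compounds added after 5 h incubation. Luminescence tracked at 0, 8, 16, 24, 32 and 40 h of exposure.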

Assay [6] in a line: qHTS RealTime-Glo MT Cell Viability Assay in HEK293 cells - 16 hour (AID 1224872). Particulars: RealTime-Glo luminescence; series mostly up to 76.8 µM. A digest of the protocol: as §1
Assay [7] can be described thus: qHTS RealTime-Glo MT Cell Viability Assay in HepG2 cells - 8 hour (AID 1224873). Further: nearly all actives have a fitted effect of over 55% in size. The conditions noted are these: RealTime-Glo luminescence; series mostly up to 76.8 µM. A digest of the protocol: as §3
A short description of assay [8]: qHTS RealTime-Glo MT Cell Viability Assay in HEK293 cells - 40 hour (AID 1224874). Further: nearly all actives have a fitted effect of over 50% in size. Further: potency means the concentration at half of the fitted maximal effect. The conditions noted are these: RealTime-Glo luminescence; max response: stronger effect = lower value. The procedure, abridged:
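HEK293 cells mixed with RealTime-Glo reagents (NanoLuc plus cell-permeant prosubstrate) at 600 cells/well, preincubated 5 h at 37 C/5% CO2, then given 23 nL compound in DMSO. Nonlytic luminescence from viable cells was read at 0, 8, 16, 24, 32 and 40 h.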

Assay [9] in a line: A CellTox Green Cytotoxicity Assay to monitor cytotoxicity in HEK293 cells - 40 hour (AID 1224871). Further: nearly all actives have a fitted effect of over 45% in size. Particulars: CellTox Green fluorescence; series mostly up to 76.8 µM. A digest of the protocol:
as §2

Assay [10] is described as follows: A CellTox Green Cytotoxicity Assay to monitor cytotoxicity in HEK293 cells - 24 hour (AID 1224875). Further: nearly all actives have a fitted effect of over 45% in size. Particulars: CellTox Green fluorescence; series mostly up to 76.8 µM. A digest of the protocol: as §2

Several values for one entry are separate records, joined by “and”; a condition that tells them apart may be missing. Identical values can stand only once. Unmarked numbers belong to inactive results. Inconclusive results are not listed. Some compounds were tested as several samples or in several runs, with calls that do not always agree. Activity calls are given as the source filed them. Unless noted, the call rests on the fitted dose curve; in most records, active means well fitted curve in the direction sought with a large enough effect in the repeat runs; inconclusive means weak or mixed curves; inactive means no such curve, though single readings can be large; an effect the other way counts as inactive or inconclusive.
On the % scale 0 is the no-effect control and ±100 the full control effect.

With `c1ccc2c(c1)ccc1ccccc12`, the activity change, positive = activation in assay [1] was -34.9% and -32.3%. In addition, the call in assay [2], in assay [4], in assay [5] and in assay [7] was inactive. For the same molecule, the Potency result in assay [3] and in assay [6] was “inactive” in each case. Moreover, in [8], the max response was -10.3%.

As for `CCC(O)OC(O)CC` (configuration not stated), the activity change, positive = activation in assay [1] was 4% and 3.85%. For the same molecule, the call in assay [2], in assay [4], in [5] and in assay [7] was inactive. Besides, the Potency result in [3], in assay [9], in assay [6] and in [10] was “inactive” throughout. Also, the max response in assay [8] is 5.86% and 8.63%.

Consider `O=C(CC(C(=O)OC1CCCCC1)S(=O)(=O)O)OC1CCCCC1` (configuration not stated), for which the activity change, positive = activation in assay [1] is 3.03% and -2.61%. In addition, the molecule was classed as inactive in [2], in assay [4], in assay [5] and in [7]. The Potency entry in [3], in assay [9], in [6] and in assay [10] was “inactive” each time. For the same molecule, in assay [8], the max response is 7.94% and 16.6%.

As to `CN(C)CCC(c1ccccc1)c1ccccn1` (configuration not stated), the molecule was classed as inactive in [2], in [4], in assay [5] and in [7]. Besides, the Potency entry in assay [3], in assay [9], in [6] and in assay [10] was “inactive” in each case. Also, the max response in [8] is 7.85% and 1.55%.

In the case of `O=C(O)c1ccc(C(=O)O)cc1`, the call in assay [2], in assay [4], in assay [5] and in assay [7] was inactive. In addition, the Potency entry in [3], in assay [9], in [6] and in [10] was “inactive” each time. Besides, in [8], the max response is -0.318% and 3.28%.

In the case of `O=C(O)c1ccc2c(c1)C(=O)OC2=O`, the molecule was classed as inactive in assay [2], in [4], in assay [5] and in assay [7]. Besides, the Potency result in [3], in assay [9], in assay [6] and in [10] was “inactive” throughout. In addition, in [8], the max response was 5.17% and 0.547%.

For the molecule `CCCCCC(N)=O`, the outcome in [2], in [4], in assay [5] and in assay [7] was inactive. Further, the Potency entry in assay [3], in assay [9], in [6] and in assay [10] was “inactive” each time. Moreover, the max response in assay [8] is 0.824% and 2.09%.

Turning to `CC(C)c1ccc(S(=O)(=O)O)cc1`, the result in [2], in assay [4], in assay [5] and in assay [7] was inactive. For the same molecule, the Potency result in assay [3], in [9] and in [6] was “inactive” in each case. Further, the max response in [8] was -1.12% and 9.2%.

Turning to `OCCOCCN1CCN(C2=Nc3ccccc3Sc3ccccc32)CC1`, the call in assay [2], in assay [4], in assay [5] and in assay [7] was inactive. The Potency entry in assay [3], in assay [9], in assay [6] and in assay [10] was “inactive” throughout. Besides, the Potency in assay [8] was 9.52 µM (active). Also, in assay [8], the max response was -19.6%.

With `O=[N+]([O-])c1ccc(/C=C/c2ccc([N+](=O)[O-])cc2S(=O)(=O)O)c(S(=O)(=O)O)c1`, the molecule was called inactive in assay [2], in [4], in assay [5] and in [7]. Also, the Potency entry in assay [3], in [9], in [6] and in assay [10] was “inactive” in each case. The max response in [8] is 6.57% and 8.56%.

For the molecule `CN(C)CCC(c1ccc(Cl)cc1)c1ccccn1` (configuration not stated), the outcome in assay [2], in [4], in [5] and in [7] was inactive. The Potency entry in assay [3], in [9], in assay [6] and in assay [10] was “inactive” each time. In addition, the max response in assay [8] was -8.75% and -11.3%.

Consider `O=C(O)CC(C(=O)O)C(CC(=O)O)C(=O)O` (configuration not stated), for which the outcome in [2], in [4], in [5] and in assay [7] was inactive. Besides, the Potency result in assay [3], in assay [9], in [6] and in assay [10] was “inactive” throughout. For the same molecule, the max response in assay [8] was -2.07% and -0.191%.

On to `Cc1cnc(C(=O)NCCc2ccc(S(=O)(=O)NC(=O)NC3CCCCC3)cc2)cn1`, for which the outcome in [2], in [4], in [5] and in [7] was inactive. Also, the Potency entry in assay [3], in assay [9], in assay [6] and in [10] was “inactive” in each case. In addition, the max response in [8] was 11.5% and 10.1%.

Turning to `C/C=C1/CC2C=CC1C2` (configuration not stated), the molecule was classed as inactive in [2], in [4], in assay [5] and in [7]. Further, the Potency result in assay [3], in assay [9], in assay [6] and in assay [10] was “inactive” each time. Moreover, in [8], the max response is 4% and 6.36%.

As for `Cc1ccc(S(N)(=O)=O)cc1`, the molecule was classed as inactive in [2], in assay [4], in assay [5] and in assay [7]. The Potency result in assay [3], in [9], in assay [6] and in assay [10] was “inactive” each time. For the same molecule, the max response in [8] was 1.64%.

Regarding `Cc1occc(=O)c1O`, the molecule was classed as inactive in assay [2], in assay [4], in [5] and in [7]. The Potency result in [3], in [9], in assay [6] and in assay [10] was “inactive” in each case. Besides, the max response in assay [8] is -7.52% and -0.505%.

Consider `CCCCCC1=CCCC1=O`, for which the outcome in assay [2], in assay [4], in assay [5] and in assay [7] was inactive. The Potency result in assay [3], in assay [9], in assay [6] and in assay [10] was “inactive” in each case. Besides, the max response in [8] was 5.34% and -3.52%.

Take `CCCCCCCCCCCCS`: the result in assay [2], in assay [4], in [5] and in [7] was inactive. Moreover, the Potency result in assay [3], in assay [9], in [6] and in [10] was “inactive” throughout. Besides, the max response in assay [8] was 0.961% and 6.67%.

As to `O=S1(=O)CC=CC1`, the result in assay [2], in assay [4], in assay [5] and in assay [7] was inactive. Also, the Potency entry in assay [3], in [9], in [6] and in assay [10] was “inactive” each time. Besides, in [8], the max response is -4.83% and 3.43%.

The values are drawn from PubChem BioAssay (Tox21).
